Data published in the supplement of paper PMC11624193, “Coupling cellular drug-target engagement to downstream pharmacology with CeTEAM” (Nature Communications, 2024).
Structures can show the parent of a compound that is named as a salt.

target: PARP1 L713F-nLuc biosensor (HCT116) (UniProt P09874); experiment: PARP1 L713F-nLuc/akaLuc ratio relative to DMSO control (biosensor stabilization) (fold change); higher = more PARP1 biosensor stabilization (target engagement / stabilizer), active = hit call of the paper; details: stock concentration (mM; final µM = stock mM x 1): 10; 24 h
Sequence (P09874 whole entry L713F, looked up): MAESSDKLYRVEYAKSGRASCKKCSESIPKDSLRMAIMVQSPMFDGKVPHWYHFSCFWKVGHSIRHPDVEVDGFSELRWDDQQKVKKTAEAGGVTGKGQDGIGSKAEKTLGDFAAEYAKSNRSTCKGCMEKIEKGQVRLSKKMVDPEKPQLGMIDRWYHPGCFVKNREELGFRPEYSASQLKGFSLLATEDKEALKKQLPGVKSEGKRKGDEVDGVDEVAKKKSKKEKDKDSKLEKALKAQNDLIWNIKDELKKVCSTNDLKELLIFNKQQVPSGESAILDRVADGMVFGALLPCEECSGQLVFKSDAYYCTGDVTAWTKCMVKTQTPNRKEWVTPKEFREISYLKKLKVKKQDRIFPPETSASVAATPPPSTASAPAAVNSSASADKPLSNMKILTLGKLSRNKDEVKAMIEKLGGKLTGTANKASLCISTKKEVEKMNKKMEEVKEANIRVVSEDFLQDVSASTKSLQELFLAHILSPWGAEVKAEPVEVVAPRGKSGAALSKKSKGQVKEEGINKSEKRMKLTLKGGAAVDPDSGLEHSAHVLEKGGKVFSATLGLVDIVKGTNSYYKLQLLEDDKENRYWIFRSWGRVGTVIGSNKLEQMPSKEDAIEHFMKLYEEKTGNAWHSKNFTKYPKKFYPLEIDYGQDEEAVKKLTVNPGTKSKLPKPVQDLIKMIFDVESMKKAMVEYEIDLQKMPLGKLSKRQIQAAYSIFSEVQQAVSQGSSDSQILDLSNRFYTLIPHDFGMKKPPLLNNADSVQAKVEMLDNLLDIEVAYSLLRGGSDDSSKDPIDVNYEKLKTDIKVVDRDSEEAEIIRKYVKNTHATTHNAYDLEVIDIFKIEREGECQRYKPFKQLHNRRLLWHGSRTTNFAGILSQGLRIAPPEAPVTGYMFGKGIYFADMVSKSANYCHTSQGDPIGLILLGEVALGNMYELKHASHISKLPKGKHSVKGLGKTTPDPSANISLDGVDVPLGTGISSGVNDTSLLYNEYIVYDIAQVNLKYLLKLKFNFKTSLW

Row | Compound | PARP1 L713F-nLuc/akaLuc ratio
1 | Cc1nc(NC(=O)N2CCC[C@H]2C(N)=O)sc1-c1ccnc(C(C)(C)C(F)(F)F)c1 [Alpelisib (BYL719)] | 0.761 (inactive)
2 | CN1CCN(c2ccc(C(=O)Nc3ccc([C@@H]4C[C@H]4N)cc3)cc2)CC1 | 0.684 (inactive)
3 | CNc1cc(Nc2cccn(-c3ccccn3)c2=O)nn2c(C(=O)N[C@@H]3C[C@@H]3F)cnc12 | 0.72 (inactive)
4 | Cc1nc(C(=O)NCC(=O)O)c(O)c2ccc(Oc3ccccc3)cc12 [Roxadustat (FG-4592)] | 1.63 (inactive)
5 | Cc1cn(-c2cc(NC(=O)c3ccc(C)c(Nc4nccc(-c5cnccn5)n4)c3)cc(C(F)(F)F)c2)cn1 [Radotinib] | 0.904 (inactive)
6 | Cc1nc2cccc(N)c2c(=O)n1C1CCC(=O)NC1=O (stereo not drawn) [Avadomide(CC-122)] | 0.983 (inactive)
7 | Nc1ncc(-c2cccc(N3CCNCC3)c2)cc1C(=O)Nc1ccncc1 [PKC-iota inhibitor 1] | 1.02 (inactive)
8 | CC(=O)O[C@@]12CO[C@@H]1C[C@H](O)[C@@]1(C)C(=O)[C@H](O)C3=C(C)[C@@H](OC(=O)[C@H](O)[C@@H](NC(=O)OC(C)(C)C)c4ccccc4)C[C@@](O)([C@@H](OC(=O)c4ccccc4)[C@H]21)C3(C)C [Docetaxel] | 1.44 (inactive)
9 | O=c1cc(N2CCOCC2)oc2c(-c3ccc4c(c3)OCCO4)csc12 | 0.39 (inactive)
10 | COc1cc2c(NC3CCN(C(C)C)CC3)nc(N3CCC(F)(F)CC3)nc2cc1OCCCN1CCCC1 | 1.03 (inactive)
11 | COc1ccccc1S(=O)(=O)Nc1ccc2c3c(cc(-n4cnc(C)c4)nc13)C(=O)N2C | 1.04 (inactive)
12 | Nc1ccc(S(=O)(=O)NCCc2ccccc2)cc1 | 0.888 (inactive)
13 | CCCCC[C@H](O)CC(=O)CCc1ccc(O)c(OC)c1 [[6]-Gingerol] | 1.5 (inactive)
14 | CC(=O)Nc1ccc(C(=O)Nc2ccc(F)cc2N)cc1 | 0.984 (inactive)
15 | COC(=O)/C=C/c1ccccc1 [Methyl cinnamate] | 1.29 (inactive)
16 | C[C@@H](COCCC(=O)N1CCN(c2ncc(C(F)(F)F)cn2)CC1)Nc1cn[nH]c(=O)c1C(F)(F)F | 2.09 (inactive)
17 | O=C(c1cccc(Br)c1)N1CCC(N2CCCC2)CC1 | 0.886 (inactive)
18 | O=C1/C(=C/c2ccc(O)c(Br)c2)CN(Cc2ccccc2)C/C1=C\c1ccc(O)c(Br)c1 | 0.985 (inactive)
19 | Cc1cc(Nc2cc(N3CCN(C)CC3)nc(/C=C/c3ccccc3)n2)n[nH]1 | 1.27 (inactive)

Row | Compound | PARP1 L713F-nLuc/akaLuc ratio
20 | NC(=O)c1nc(-c2c(F)cccc2Cl)oc1Nc1ccc(C(=O)N2CCOCC2)cc1 | 0.914 (inactive)
21 | O=C(Nc1cnn2ccc(N3CCC[C@@H]3c3cc(F)ccc3F)nc12)N1CC[C@H](O)C1 [Larotrectinib (LOXO-101) sulfate] | 0.817 (inactive)
22 | CC#CC(=O)N1CC[C@@H](n2c(=O)n(-c3ccc(Oc4ccccc4)cc3)c3c(N)ncnc32)C1 [ONO-4059 (GS-4059) hydrochloride] | 1.06 (inactive)
23 | CC1=C(/C=C/C(C)=C/C=C/C(C)=C/C(=O)O)C(C)(C)CCC1 [Tretinoin] | 0.599 (inactive)
24 | COc1ccc(COc2cc3oc(=O)c4cc(C(C)O)ccc4c3cc2OC)cc1 (stereo not drawn) [Palomid 529 (P529)] | 0.578 (inactive)
25 | CO[C@@]12[C@H](COC(N)=O)C3=C(C(=O)C(C)=C(N)C3=O)N1C[C@@H]1N[C@@H]12 [Mitomycin C] | 1.07 (inactive)
26 | COc1ccc(C(=O)C2CCN(CC(=O)N(Cc3nc4c(c(=O)[nH]3)COCC4)CC3CC3)CC2)cc1 | 1.01 (inactive)
27 | CCCc1cc(C)[nH]c(=O)c1CNC(=O)c1cc(-c2ccnc(N3CCN(C)CC3)c2)cc2c1cnn2C(C)C | 2.54 (inactive)
28 | Cc1c(C(=O)Nc2ccc(N3C[C@@H](C)O[C@@H](C)C3)nc2)cccc1-c1ccc(OC(F)(F)F)cc1 [Sonidegib (Erismodegib, NVP-LDE225)] | 0.652 (inactive)
29 | CN(C)CCCCCCNC(=O)c1cccc(-c2cc(O)c3ncccc3c2)c1 | 0.363 (inactive)
30 | COc1cc(OC)cc(N(CCNC(C)C)c2ccc3ncc(-c4cnn(C)c4)nc3c2)c1 | 1.09 (inactive)
31 | CC(C)c1c(-c2cnn(C(C)(C)C)c2)nc2c(C#N)c[nH]n2c1=O | 1.58 (inactive)
32 | CNC(=O)c1nnc(NC(=O)C2CC2)cc1Nc1cccc(-c2ncn(C)n2)c1OC [Deucravacitinib] | 0.748 (inactive)
33 | Cn1c(=O)c2c(ncn2CC(=O)O)n(C)c1=O [Acefylline] | 0.921 (inactive)
34 | CC[C@H](C)[C@H](NC(=O)[C@H](CCCCN)NC(=O)[C@H](CC(C)C)NC(=O)[C@@H]1CCCN1C(=O)[C@H](CCC(=O)O)NC(=O)[C@H](Cc1ccc(O)cc1)NC(=O)[C@@H](NC(=O)[C@H](CO)NC(=O)CNC(=O)[C@H](CO)NC(=O)[C@H](CCCN=C(N)N)NC(=O)[C@H](CCCCN)NC(=O)[C@@H](NC(=O)[C@@H](N)CCCN=C(N)N)[C@@H](C)O)C(C)C)C(=O)O [Malantide] | 1.76 (inactive)
35 | CN1CCc2c(c3ccccc3n2Cc2ccc(C(=O)NO)cc2)C1 [Tubastatin A] | 1.26 (inactive)
36 | Cc1cc([C@@H](C)Nc2ccccc2C(=O)O)c2nc(N3CCOCC3)cc(=O)n2c1 | 0.617 (inactive)
37 | Cc1nc(C(=O)NCC(=O)O)c(O)c2ccc(Oc3ccccc3)cc12 [Roxadustat] | 1.02 (inactive)
38 | Cc1cnc(NC(=O)Nc2cc(Br)c(C)cc2OC[C@@H]2CNCCO2)cn1 | 0.787 (inactive)
